Laboratory results: PubChem BioAssay (NCATS)
Results filed as inconclusive are left out. The source made the active and inactive calls. Calls come from the whole dose curve; as a rule, active = well fitted curve in the direction sought with a large enough effect; inconclusive = small, poorly fitted or top-dose-only effect, or another doubt; inactive = no such curve, though single readings can be large; an effect the other way counts as inactive or inconclusive.

Legend:
[1] = BET inhibitor-based combinations targeting novel dependencies in MECOM-rearranged (r) AML: SET-2 cell line (AID 2202231); conditions: SET-2 AML cells viability, CellTiter-Glo luminescence, 48 h; viability: hits give low values, concentration not given here; note: nearly all actives have a fitted effect of over 35% in size;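 for viability: plate controls were DMSO treated cells for no effect and wells without cells for full effect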
How it was run: (§1)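 500 cells/well; 11-pt dose curve; 48 h, standard incubator; CellTiter-Glo luminescence after 15 min RT; DMSO/empty-well normalization; AUC plus Z-AUC (mean-centered within each line).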

[2] = BET inhibitor-based combinations targeting novel dependencies in MECOM-rearranged (r) AML: OCI-AML3 cell line (AID 2202232); conditions: CellTiter-Glo luminescence, 48 h; Potency: OCI-AML3 viability; series mostly up to 46 µM; note: nearly all actives have a fitted effect of over 35% in size;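 for viability (% of control): plate controls were DMSO vehicle wells for no effect and wells without cells for full effect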
How it was run: as §1

[3] = BET inhibitor-based combinations targeting novel dependencies in MECOM-rearranged (r) AML: MV-4-11 cell line (AID 2202233); conditions: MV-4-11 AML viability, CellTiter-Glo luminescence, 48 h; series mostly up to 46 µM; note: nearly all actives have a fitted effect of over 45% in size;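 for viability, % of control: plate controls were DMSO for no effect and blank wells for full effect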
How it was run: (§2)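 Cells were plated at 500 per well and exposed to each drug across an 11-point dose range for 48 hr at standard incubator conditions. Viability was read by CellTiter-Glo luminescence, and activity was expressed as AUC and per-cell-line Z-transformed AUC.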

[4] = BET inhibitor-based combinations targeting novel dependencies in MECOM-rearranged (r) AML: HNT-34 cell line (AID 2202234); conditions: HNT-34 AML viability, CellTiter-Glo luminescence, 48 h; series mostly up to 46 µM; note: nearly all actives have a fitted effect of over 35% in size;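 for viability (% of control): plate controls were vehicle wells for no effect and cell-free wells for full effect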
How it was run: as §2

[5] = BET inhibitor-based combinations targeting novel dependencies in MECOM-rearranged (r) AML: UCSD-AML1 cell line (AID 2202235); conditions: UCSD-AML1 AML cells viability, CellTiter-Glo, 48 h; series mostly up to 46 µM; note: nearly all actives have a fitted effect of over 40% in size;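 for viability (% of control): plate controls were DMSO vehicle wells for no effect and blank wells for full effect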
How it was run: as §2

[6] = BET inhibitor-based combinations targeting novel dependencies in MECOM-rearranged (r) AML: AML-191 cell line (AID 2202236; note: nearly all actives have a fitted effect of over 35% in size;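 for viability (% of control): plate controls were vehicle wells for no effect and wells without cells for full effect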); conditions: AML-191 viability, CellTiter-Glo luminescence, 48 h; series mostly up to 46 µM
How it was run: as §1

[7] = BET inhibitor-based combinations targeting novel dependencies in MECOM-rearranged (r) AML: AML-194 cell line (AID 2202237; note: nearly all actives have a fitted effect of over 40% in size;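 for viability (% of control): plate controls were vehicle wells for no effect and wells without cells for full effect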); conditions: AML-194 (MECOM-r AML) viability, CellTiter-Glo, 48 h; series mostly up to 46 µM
How it was run: as §1
Potency is the fitted concentration of half-maximal effect.

CN1C(=O)[C@@H](NC(=O)c2n[nH]c(Cc3ccccc3)n2)COc2ccccc21
inactive: viability [1] 110% | Potency [2] | Potency [3] | Potency [4] | Potency [5] | Potency [6] | Potency [7]

CC(C)(C)OC(=O)Nc1ccc(-c2cc(C(=O)NCCCCCCC(=O)NO)no2)cc1
active: Potency [1] 2.95 µM | Potency [2] 2.63 µM | Potency [3] 1.66 µM | Potency [4] 2.35 µM | Potency [5] 3.72 µM | Potency [6] 2.63 µM | Potency [7] 3.32 µM

C[C@H](CCC(=O)O)[C@H]1CC[C@H]2[C@@H]3[C@H](O)C[C@@H]4C[C@H](O)CC[C@]4(C)[C@H]3CC[C@]12C
inactive: viability [1] 104% | Potency [2] | Potency [3] | Potency [4] | Potency [5] | Potency [6] | Potency [7]

COc1ccc(S(=O)(=O)N(CCO)c2ccccc2CN(C)C/C=C/c2ccc(Cl)cc2)cc1
active: Potency [1] 20.9 µM | Potency [2] 14.8 µM | Potency [3] 18.6 µM | Potency [4] 13.2 µM | Potency [5] 16.6 µM | Potency [6] 14.8 µM | Potency [7] 18.6 µM

CC(=O)N[C@H]1CSSC[C@@H](C(N)=O)NC(=O)[C@H](C(C)C)NC(=O)[C@H](C)NC(=O)[C@H](Cc2cnc[nH]2)NC1=O
inactive: viability [1] 113% | Potency [2] | Potency [3] | Potency [4] | Potency [5] | Potency [6] | Potency [7]

N#Cc1ccc(C(c2ccc(C#N)cc2)n2cncn2)cc1
inactive: viability [1] 96.2% | Potency [2] | Potency [3] | Potency [4] | Potency [5] | Potency [6] | Potency [7]

CCC(=O)NCC[C@@H]1CCc2ccc3c(c21)CCO3
inactive: viability [1] 114% | Potency [2] | Potency [3] | Potency [4] | Potency [5] | Potency [6] | Potency [7]

Ac-PHSCN-NH2
inactive: viability [1] 109% | Potency [2] | Potency [3] | Potency [4] | Potency [5] | Potency [6] | Potency [7]

N=C(N)c1ccc(OCCCCCOc2ccc(C(=N)N)cc2)cc1
active: Potency [1] 20.9 µM | Potency [2] 8.33 µM | Potency [3] 13.2 µM | Potency [4] 26.3 µM | Potency [5] 23.5 µM | Potency [6] 18.6 µM | Potency [7] 20.9 µM

COc1cc(=C2C=c3ccccc3=N2)[nH]/c1=C/c1[nH]c(C)cc1C
active: Potency [1] 4.17 µM | Potency [2] 2.63 µM | Potency [3] 2.35 µM | Potency [4] 3.72 µM | Potency [5] 3.32 µM | Potency [6] 2.35 µM | Potency [7] 5.9 µM

CCN[C@H]1C[C@H](C)S(=O)(=O)c2sc(S(N)(=O)=O)cc21
inactive: viability [1] 114% | Potency [2] | Potency [3] | Potency [4] | Potency [5] | Potency [6] | Potency [7]

COCc1c(-c2ccc(NC(=O)Nc3cc(C(F)(F)F)ccc3F)c(F)c2)c2c(N)ncnn2c1CN1CCOCC1
active: Potency [1] 6.61 µM | Potency [2] 10.5 µM | Potency [3] 0.0263 µM | Potency [4] 2.35 µM | Potency [5] 6.61 µM | Potency [6] 5.9 µM | Potency [7] 5.9 µM

CCCCCCCOc1ccc(CCC(N)(CO)CO)cc1C(F)(F)F
active: Potency [1] 18.6 µM | Potency [2] 16.6 µM | Potency [3] 14.8 µM | Potency [4] 14.8 µM | Potency [5] 10.5 µM | Potency [6] 18.6 µM | Potency [7] 14.8 µM

C[C@]12CC[C@H](O)CC1=CC[C@@H]1[C@@H]2CC[C@]2(C)C(c3cccnc3)=CC[C@@H]12
inactive: viability [1] 107% | Potency [2] | Potency [3] | Potency [4] | Potency [5] | Potency [6] | Potency [7]

Cc1c(F)cccc1NC(=O)Nc1ccc(Cl)c(S(=O)(=O)[C@H]2CCCNC2)c1O
inactive: viability [1] 112% | Potency [2] | Potency [3] | Potency [4] | Potency [5] | Potency [6] | Potency [7]

CCC[C@H](NC(=O)/C(C#N)=C/c1cccc(Br)n1)c1ccccc1
active: Potency [1] 4.17 µM | Potency [2] 3.32 µM | Potency [3] 2.95 µM | Potency [4] 2.95 µM | Potency [5] 3.32 µM | Potency [6] 3.72 µM | Potency [7] 7.42 µM

CN(C)CCN1C(=O)c2cccc3cc(NC(N)=O)cc(c23)C1=O
active: Potency [1] 18.6 µM | Potency [2] 13.2 µM | Potency [3] 2.95 µM | Potency [4] 8.33 µM | Potency [5] 5.9 µM | Potency [6] 9.34 µM | Potency [7] 9.34 µM

CC(C)(S)[C@@H](N)C(=O)O
inactive: viability [1] 116% | viability (% of control) [2] 118% [at 5.12 µM] | viability, % of control [3] 125% [at 5.12 µM] | viability (% of control) [4] 108% [at 5.12 µM] | viability (% of control) [5] 112% [at 5.12 µM] | viability (% of control) [6] 111% [at 5.12 µM] | viability (% of control) [7] 114% [at 5.12 µM]
